Data reported in PubChem BioAssay (EPA / NIEHS).
The source made the active and inactive calls. How the source made its calls: active means hit-call score of the fitted dose curve at least 0.9, where 1 is the maximum; inactive means score below 0.9.

Tests used:
Conditions in all cases: mRNA level, 48 h; actives raise or lower the signal
[1] = read-out: Forkhead box O3 (FOXO3), FOXO3 (gene 2309); test: LTEA_HepaRG_FOXO3: Life Technologies and Expression Analysis (LTEA) Assay for Forkhead box O3 (FOXO3) using HepaRG (AID 2283459)
Summary of the method: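 FOXO3 transcript measured by qRT-PCR (normalized to ACTB, GAPDH, POLR2A) after 48 h exposure of HepaRG cells in serum-free induction medium. Duplicates, eight half-log concentrations up to 100 uM, 0.5% DMSO; gain or loss fitted against DMSO.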

[2] = read-out: ABC Transporter (ABCB1), ABCB1 (gene 5243); test: LTEA_HepaRG_ABCB1: Life Technologies and Expression Analysis (LTEA) Assay for ABC Transporter (ABCB1) using HepaRG (AID 2283460)
Summary of the method: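 ABCB1 transcript level measured by TaqMan qRT-PCR against three housekeeping genes after 48 h chemical exposure of differentiated HepaRG cells. Top concentration 100 uM, half-log steps, eight points, 0.5% DMSO vehicle; bidirectional fit relative to DMSO.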

[3] = read-out: growth arrest and DNA damage 45 (GADD45B), GADD45B (gene 4616); test: LTEA_HepaRG_GADD45B: Life Technologies and Expression Analysis (LTEA) Assay for growth arrest and DNA damage 45 (GADD45B) using HepaRG (AID 2283461)
Summary of the method: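 Human HepaRG monolayers receive chemicals for 48 h at eight half-log concentrations, highest 100 uM, in 0.5% DMSO. Expression is measured by TaqMan qRT-PCR and normalized to ACTB, GAPDH and POLR2A.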

[4] = read-out: ABC Transporter (ABCC3), ABCC3 (gene 8714); test: LTEA_HepaRG_ABCC3: Life Technologies and Expression Analysis (LTEA) Assay for ABC Transporter (ABCC3) using HepaRG (AID 2283462)
Summary of the method: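 Transcriptional change of ABCC3 in HepaRG after 48 h treatment, determined by qRT-PCR normalized to endogenous controls. Concentrations spanned eight half-log steps to 100 uM in 0.5% DMSO.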

[5] = read-out: ABC Transporter (ABCB11), ABCB11 (gene 8647); test: LTEA_HepaRG_ABCB11: Life Technologies and Expression Analysis (LTEA) Assay for ABC Transporter (ABCB11) using HepaRG (AID 2283463)
Summary of the method: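 ABCB11 transcript levels quantified by TaqMan qRT-PCR against three housekeeping genes after 48 h chemical exposure of HepaRG cultures. Concentrations up to 100 uM in half-log steps, 0.5% DMSO vehicle; both induction and suppression scored.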

[6] = read-out: ABC Transporter (ABCC2), ABCC2 (gene 1244); test: LTEA_HepaRG_ABCC2: Life Technologies and Expression Analysis (LTEA) Assay for ABC Transporter (ABCC2) using HepaRG (AID 2283464)
Summary of the method: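 After plating and 48 h culture, HepaRG medium is replaced with serum-free induction medium and chemicals are added (8 concentrations, max 100 uM, 0.5% DMSO) for 48 h. Total RNA then undergoes qRT-PCR for ABCC2 with housekeeping normalization.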

[7] = read-out: Broad substrate specificity ATP-binding cassette transporter ABCG2 (Homo sapiens) (UniProt Q9UNQ0); test: LTEA_HepaRG_ABCG2: Life Technologies and Expression Analysis (LTEA) Assay for ABC Transporter (ABCG2) using HepaRG (AID 2283465)
Summary of the method: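 ABCG2 transcript was quantified by TaqMan qRT-PCR against three housekeeping genes in HepaRG cells. Cells were treated in duplicate for 48 h across an 8-point half-log series up to 100 uM, with 0.5% DMSO vehicle. Gain or loss versus DMSO was fit.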

[8] = read-out: ATP-citrate lyase (ACLY), ACLY (gene 47); test: LTEA_HepaRG_ACLY: Life Technologies and Expression Analysis (LTEA) Assay for ATP-citrate lyase (ACLY) using HepaRG (AID 2283466)
Summary of the method: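 ACLY mRNA quantified by qRT-PCR on Fluidigm arrays against three housekeeping genes, after 48 h chemical treatment of HepaRG cells (top concentration 100 uM, half-log steps, 0.5% DMSO vehicle). Up- or down-regulation fitted relative to DMSO.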

[9] = read-out: Peroxisomal acyl-coenzyme A oxidase 1 (ACOX1) gene, ACOX1 (gene 51); test: LTEA_HepaRG_ACOX1: Life Technologies and Expression Analysis (LTEA) Assay for Peroxisomal acyl-coenzyme A oxidase 1 (ACOX1) gene using HepaRG (AID 2283467)
Summary of the method: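 ACOX1 transcript levels were quantified by TaqMan qRT-PCR against three housekeeping genes after 48 h chemical exposure of differentiated human HepaRG cells. Exposure used eight half-log steps topping at 100 uM, 0.5% DMSO vehicle, in duplicate. Bidirectional curve fits were made relative to DMSO.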

[10] = read-out: Alkaline Phosphatase, Placental (ALPP) gene, ALPP (gene 250); test: LTEA_HepaRG_ALPP: Life Technologies and Expression Analysis (LTEA) Assay for Alkaline Phosphatase, Placental (ALPP) gene using HepaRG (AID 2283468)
Summary of the method: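 Using human liver HepaRG cells, chemicals are tested in duplicate over 48 h at half-log concentrations topping at 100 uM; phenobarbital 1 mM serves as induction control. ALPP mRNA change by qRT-PCR, bidirectional fit against vehicle.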

[11] = read-out: Bcl-2 (BAD) gene, BAD (gene 572); test: LTEA_HepaRG_BAD: Life Technologies and Expression Analysis (LTEA) Assay for Bcl-2 (BAD) gene using HepaRG (AID 2283469)
Summary of the method: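 Read-out: qRT-PCR of BAD mRNA, normalized to three housekeeping genes. Human HepaRG cultures got 48 h chemical exposure in 0.5% DMSO, duplicate eight-point half-log series topping at 100 uM. Gain or loss of signal fitted versus DMSO vehicle.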

[12] = read-out: Bcl-2 (BAX) gene, BAX (gene 581); test: LTEA_HepaRG_BAX: Life Technologies and Expression Analysis (LTEA) Assay for Bcl-2 (BAX) gene using HepaRG (AID 2283470)
Summary of the method: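 Human HepaRG cells treated in duplicate for 48 h across eight concentrations (max 100 uM, 0.5% DMSO); BAX expression measured by qRT-PCR.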

[13] = read-out: adenosine kinase (ADK) gene, ADK (gene 132); test: LTEA_HepaRG_ADK: Life Technologies and Expression Analysis (LTEA) Assay for adenosine kinase (ADK) gene using HepaRG (AID 2283471)
Summary of the method: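 Differentiated HepaRG cells dosed 48 h in serum-free induction medium, 0.5% DMSO vehicle, eight half-log concentrations from 100 uM, in duplicate. ADK mRNA by TaqMan qRT-PCR normalised to ACTB, GAPDH, POLR2A; bidirectional fit versus DMSO.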

[14] = read-out: Alpha-fetoprotein (AFP) gene, AFP (gene 174); test: LTEA_HepaRG_AFP: Life Technologies and Expression Analysis (LTEA) Assay for Alpha-fetoprotein (AFP) gene using HepaRG (AID 2283472)
Summary of the method: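 Measures AFP mRNA change in HepaRG after 48 h chemical exposure (8 half-log concentrations, highest 100 uM, 0.5% DMSO). Fold change relative to DMSO, fitted in both directions.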

BCL2L11 (gene 10018) = test: LTEA_HepaRG_BCL2L11: Life Technologies and Expression Analysis (LTEA) Assay for Bcl-2 (BCL2L11) gene using HepaRG (AID 2283473)
Summary of the method: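 Human hepatic HepaRG cultures are treated 48 h with test chemicals (maximum 100 uM, 0.5% DMSO vehicle). Expression of BCL2L11 is measured by qRT-PCR against ACTB, GAPDH and POLR2A, with activity in either direction scored relative to vehicle.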

[15] = read-out: Apolipoprotein A-V (APOA5) gene, APOA5 (gene 116519); test: LTEA_HepaRG_APOA5: Life Technologies and Expression Analysis (LTEA) Assay for Apolipoprotein A-V (APOA5) gene using HepaRG (AID 2283474)
Summary of the method: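 Concentration-response of APOA5 expression in HepaRG: eight half-log doses to 100 uM, 48 h, qRT-PCR normalized to ACTB/GAPDH/POLR2A, bidirectional fitting with 0.5% DMSO as baseline.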

[16] = read-out: Apoptosis regulator Bcl-2 (Homo sapiens) (UniProt P10415); test: LTEA_HepaRG_BCL2: Life Technologies and Expression Analysis (LTEA) Assay for Bcl-2 gene using HepaRG (AID 2283475)
Summary of the method: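 Each chemical was tested in duplicate on HepaRG cultures held in serum-free induction medium for 48 h, highest concentration 100 uM with half-log dilutions. Transcript levels came from multiplexed qRT-PCR, normalised to housekeeping genes; activity was scored in either direction relative to DMSO.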

[17] = read-out: Bcl-2 (BID) gene, BID (gene 637); test: LTEA_HepaRG_BID: Life Technologies and Expression Analysis (LTEA) Assay for Bcl-2 (BID) gene using HepaRG (AID 2283476)
Summary of the method: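 Assay used HepaRG hepatic cells treated 48 h in serum-free medium with half-log dilutions from 100 uM. Endpoint: BID mRNA, qRT-PCR, normalized to ACTB/GAPDH/POLR2A.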

Caspase-3 (Homo sapiens) = Caspase-3 (Homo sapiens) (UniProt P42574); test: LTEA_HepaRG_CASP3: Life Technologies and Expression Analysis (LTEA) Assay for cysteine-aspartic acid protease (CASP3) using HepaRG (AID 2283477)
Caspase-3 (Homo sapiens), sequence (P42574 whole entry, looked up): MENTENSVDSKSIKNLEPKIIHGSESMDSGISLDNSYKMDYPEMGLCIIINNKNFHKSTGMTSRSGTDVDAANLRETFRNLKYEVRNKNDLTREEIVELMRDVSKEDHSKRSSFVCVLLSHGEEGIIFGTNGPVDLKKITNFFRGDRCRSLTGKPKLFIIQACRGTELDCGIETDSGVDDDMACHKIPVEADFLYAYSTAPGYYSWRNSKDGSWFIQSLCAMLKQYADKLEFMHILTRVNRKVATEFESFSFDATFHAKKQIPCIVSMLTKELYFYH
Summary of the method: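 Transcript-level assay: CASP3 mRNA in human HepaRG after 48 h treatment, eight half-log concentrations from 100 uM in 0.5% DMSO, quantified by qRT-PCR.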

[18] = read-out: Cytochrome P450 (CYP24A1), CYP24A1 (gene 1591); test: LTEA_HepaRG_CYP24A1: Life Technologies and Expression Analysis (LTEA) Assay for Cytochrome P450 (CYP24A1) using HepaRG (AID 2283478)
Summary of the method: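 Gene expression of CYP24A1 by TaqMan qRT-PCR in HepaRG after 48 h treatment, highest concentration 100 uM; activity fitted in both directions relative to DMSO vehicle.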

Measured: outcome

Apoptosis regulator Bcl-2 (Homo sapiens), sequence (P10415 whole entry, looked up): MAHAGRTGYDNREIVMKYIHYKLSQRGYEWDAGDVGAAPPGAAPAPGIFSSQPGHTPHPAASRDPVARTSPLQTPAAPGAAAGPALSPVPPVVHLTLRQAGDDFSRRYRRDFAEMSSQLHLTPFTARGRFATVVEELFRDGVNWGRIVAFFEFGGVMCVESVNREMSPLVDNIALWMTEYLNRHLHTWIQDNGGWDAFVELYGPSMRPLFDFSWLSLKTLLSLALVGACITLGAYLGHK
Broad substrate specificity ATP-binding cassette transporter ABCG2 (Homo sapiens), sequence (Q9UNQ0 whole entry, looked up): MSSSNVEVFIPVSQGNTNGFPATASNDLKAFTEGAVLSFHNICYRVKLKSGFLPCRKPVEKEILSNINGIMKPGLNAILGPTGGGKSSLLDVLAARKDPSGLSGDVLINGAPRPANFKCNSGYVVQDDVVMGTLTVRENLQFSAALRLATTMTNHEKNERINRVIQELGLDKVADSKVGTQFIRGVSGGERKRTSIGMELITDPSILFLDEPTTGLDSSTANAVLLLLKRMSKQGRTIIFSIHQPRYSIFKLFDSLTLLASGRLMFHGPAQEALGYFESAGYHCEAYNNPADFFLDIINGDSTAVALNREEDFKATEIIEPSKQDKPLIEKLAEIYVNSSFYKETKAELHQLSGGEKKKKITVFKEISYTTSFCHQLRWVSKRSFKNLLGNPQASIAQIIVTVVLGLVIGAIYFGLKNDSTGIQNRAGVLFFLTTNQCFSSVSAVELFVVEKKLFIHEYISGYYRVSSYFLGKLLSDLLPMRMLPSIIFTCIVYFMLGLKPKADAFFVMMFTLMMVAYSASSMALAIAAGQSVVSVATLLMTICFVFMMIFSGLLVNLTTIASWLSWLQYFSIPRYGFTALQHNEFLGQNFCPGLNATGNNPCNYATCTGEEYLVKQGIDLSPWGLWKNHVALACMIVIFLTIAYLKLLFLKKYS

CS(=O)(=O)OCCCCOS(C)(=O)=O
inactive: [1] | [2] | [3] | [4] | [5] | [6] | [7] | [8] | [9] | [10] | [11] | [12] | [13] | [14] | BCL2L11 (gene 10018) | [15] | [16] | [17] | Caspase-3 (Homo sapiens) | [18]
